Assay results as given in PubChem BioAssay (EPA / NIEHS).
Inconclusive results are not listed. Active and inactive are the calls of the source. Rule for the calls: active = hit-call score of the fitted dose curve at least 0.9, where 1 is the maximum; inconclusive = response in the unintended direction; inactive = score below 0.9.

Legend:
[1] = molecular target: Cellular tumor antigen p53 (Homo sapiens) (UniProt P04637); experiment: TOX21_p53_BLA_p3_ratio: Tox21 HCT-116 p53 Agonism Beta-lactamase Assay, Ratio, Phase 3 (AID 2283596)
In short: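 Cells were seeded at 4000/well, rested 5 h at 37C, then dosed with DMSO compound solutions (217-fold dilution) for 16 h. CCF4-AM substrate was loaded for 2 h at room temperature, and the 460/530 nm emission ratio was fitted for gain of signal versus DMSO.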

[2] = molecular target: Cellular tumor antigen p53 (Homo sapiens) (UniProt P04637); experiment: TOX21_p53_BLA_p4_ratio: Tox21 HCT-116 p53 Agonism Beta-lactamase Assay, Ratio, Phase 4 (AID 2283601)
In short: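 Signal is the blue/green (460nm/530nm) ratio of cleaved versus uncleaved CCF4-AM substrate, read after 2 h substrate loading. Cells were HCT116 carrying the p53-responsive beta-lactamase reporter, dosed 16 h at 37C, 5% CO2; CellTiter-Glo measured in parallel.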

[3] = TOX21_p53_BLA_p4_viability: Viability Assessment in the Tox21 HCT-116 p53 Agonism Beta-lactamase Assay, Phase 4 (AID 2283597);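 note: hits lower the luminescence signal meaning cytotoxicity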
In short: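 Readout: ATP luminescence (CellTiter-Glo), measured 30 min after reagent addition at RT. The reagent followed a 2 h CCF4-AM incubation, and the cells had been exposed to compound for 16 h at 37C.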

[4] = molecular target: Cellular tumor antigen p53 (Homo sapiens) (UniProt P04637); experiment: TOX21_p53_BLA_p5_ratio: Tox21 HCT-116 p53 Agonism Beta-lactamase Assay, Ratio, Phase 5 (AID 2283599)
In short: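 Beta-lactamase reporter ratio (blue 460 nm over green 530 nm, 405 nm excitation) after 2 h CCF4-AM loading, in HCT-116 cells exposed 16 h at 37 C to compounds pinned at 217-fold dilution. Increases relative to DMSO baseline scored.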

[5] = TOX21_p53_BLA_p5_viability: Viability Assessment in the Tox21 HCT-116 p53 Agonism Beta-lactamase Assay, Phase 5 (AID 2283600)
In short: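 Workflow: seed 4000 cells per well, wait 5 h, add compounds (DMSO, 217-fold dilution), incubate 16 h, load CCF4-AM 2 h, add CellTiter-Glo, read luminescence after 30 min.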

Sequence of Cellular tumor antigen p53 (Homo sapiens) (P04637 whole entry, looked up): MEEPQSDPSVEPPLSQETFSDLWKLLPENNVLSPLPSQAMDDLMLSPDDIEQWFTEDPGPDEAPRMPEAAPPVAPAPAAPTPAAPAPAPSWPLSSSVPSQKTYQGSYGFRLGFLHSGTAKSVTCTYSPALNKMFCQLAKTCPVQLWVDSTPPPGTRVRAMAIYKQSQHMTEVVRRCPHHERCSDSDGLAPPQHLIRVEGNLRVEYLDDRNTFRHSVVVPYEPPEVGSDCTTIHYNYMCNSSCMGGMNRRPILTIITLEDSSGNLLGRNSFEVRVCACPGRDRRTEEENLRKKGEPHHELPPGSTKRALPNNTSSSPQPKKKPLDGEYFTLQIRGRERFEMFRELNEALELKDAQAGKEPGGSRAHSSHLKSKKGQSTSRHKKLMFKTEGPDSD

Row | SMILES | outcome [1] | outcome [2] | outcome [3] | outcome [4] | outcome [5]
1 | C[C@H]1[C@H](NC(=O)C(=NOC(C)(C)C(=O)O)c2csc(N)n2)C(=O)N1S(=O)(=O)O | inactive | inactive | – | – | –
2 | ClCCl | – | inactive | inactive | inactive | –
3 | CCCCCCCC/C=C\CCCCCCCC(=O)OCCOC(=O)CCCCCCC/C=C\CCCCCCCC | – | inactive | inactive | inactive | –
4 | Nc1c(Cl)cc(Cl)cc1Cl | – | – | inactive | inactive | –
5 | CC(C)(O/N=C(\C(=O)N[C@@H]1C(=O)N2C(C(=O)[O-])=C(C[n+]3ccccc3)CS[C@H]12)c1csc(N)n1)C(=O)O | – | inactive | inactive | inactive | inactive
6 | O=C(NNCS(=O)(=O)O)c1ccncc1 | – | inactive | inactive | inactive | –
7 | CCCn1c(=O)[nH]c(=O)c2[nH]cnc21 | – | inactive | inactive | inactive | inactive
8 | O=C(O)CCNC(=O)c1ccc(N=Nc2ccc(O)c(C(=O)O)c2)cc1 | – | inactive | inactive | inactive | –
9 | CC(C(=O)O)c1ccc2c(c1)CC(=O)c1ccccc1S2 (configuration not stated) | – | inactive | inactive | – | –
10 | CCN(CC)CCNC(=O)COc1ccc(OC)cc1 | – | inactive | inactive | inactive | inactive
11 | CCCCCCCCCCCc1ccccc1 | – | inactive | inactive | – | –
12 | Cc1ccc(C(=O)Nc2ccc(S(=O)(=O)O)c3cc(S(=O)(=O)O)cc(S(=O)(=O)O)c23)cc1NC(=O)c1cccc(NC(=O)Nc2cccc(C(=O)Nc3cc(C(=O)Nc4ccc(S(=O)(=O)O)c5cc(S(=O)(=O)O)cc(S(=O)(=O)O)c45)ccc3C)c2)c1 | – | – | inactive | – | inactive
13 | Fc1ccccc1-c1ccccc1 | – | – | inactive | inactive | inactive
14 | CN1CCN(C2=Nc3ccccc3Oc3ccc(Cl)cc32)CC1 | – | inactive | inactive | inactive | –
15 | Cc1cc(OI)c(C(C)C)cc1-c1cc(C(C)C)c(OI)cc1C | inactive | inactive | – | – | –
16 | C=CCc1cc(OC)c(O)c(C(=O)NCCO)c1 | – | inactive | inactive | – | –
17 | C=CC(=O)CC | – | – | inactive | inactive | –
18 | COC(=O)N[C@H](C(=O)N[C@@H](Cc1ccccc1)[C@@H](O)CN(Cc1ccc(-c2ccccn2)cc1)NC(=O)[C@@H](NC(=O)OC)C(C)(C)C)C(C)(C)C | – | inactive | inactive | inactive | –
19 | CN1CCC(=C2c3ccccc3CCc3sccc32)CC1 | – | – | inactive | – | –
20 | CC(CN1c2ccccc2Sc2ccc(S(=O)(=O)N(C)C)cc21)N(C)C (configuration not stated) | – | inactive | inactive | – | –
